The list is not random: actives were taken first. Their share in the collection is about 1.6%.
KCNQ2 block: blocks the rat KCNQ2 potassium channel; CHO-K1 KCNQ2, FluxOR thallium flux, 20 min; stronger effect = lower value; B-score at 10 µM; AID 2156; hit rate 1.1% among 310,000; O88943;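 active means fluorescence ratio B-score at most minus 3 library SDs, with starting brightness B-score within 2 library SDs, cut at about -5.5 in these data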
Target sequence (O88943 whole entry, looked up): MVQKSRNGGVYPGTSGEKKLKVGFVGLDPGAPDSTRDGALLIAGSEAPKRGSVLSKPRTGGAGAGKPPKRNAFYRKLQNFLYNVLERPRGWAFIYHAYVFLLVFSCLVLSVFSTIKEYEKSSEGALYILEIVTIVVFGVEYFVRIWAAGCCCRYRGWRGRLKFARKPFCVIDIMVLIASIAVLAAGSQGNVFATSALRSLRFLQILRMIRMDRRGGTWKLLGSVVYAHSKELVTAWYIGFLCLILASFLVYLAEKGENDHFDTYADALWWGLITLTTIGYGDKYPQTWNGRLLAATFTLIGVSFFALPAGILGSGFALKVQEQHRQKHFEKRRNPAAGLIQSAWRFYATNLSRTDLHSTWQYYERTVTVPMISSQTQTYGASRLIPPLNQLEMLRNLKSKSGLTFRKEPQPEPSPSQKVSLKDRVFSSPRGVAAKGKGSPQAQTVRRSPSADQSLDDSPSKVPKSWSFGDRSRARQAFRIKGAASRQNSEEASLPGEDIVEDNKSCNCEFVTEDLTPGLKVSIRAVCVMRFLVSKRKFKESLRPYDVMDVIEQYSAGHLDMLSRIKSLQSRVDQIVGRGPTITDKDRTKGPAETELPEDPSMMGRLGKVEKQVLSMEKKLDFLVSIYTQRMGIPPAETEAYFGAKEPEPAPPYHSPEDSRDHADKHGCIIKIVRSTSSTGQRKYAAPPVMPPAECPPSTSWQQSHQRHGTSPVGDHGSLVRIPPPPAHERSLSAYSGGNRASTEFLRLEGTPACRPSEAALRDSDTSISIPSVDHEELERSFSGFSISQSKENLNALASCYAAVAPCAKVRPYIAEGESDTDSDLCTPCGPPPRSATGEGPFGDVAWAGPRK
KCNQ2 enhance: potentiators of rat KCNQ2 potassium channel; CHO-K1 KCNQ2, FluxOR thallium flux fluorescence; stronger effect = higher value; B-score at 10 µM; hit rate 0.54% among 310,000; O88943;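 active means fluorescence ratio B-score at least 3 SD of library B-scores, with initial fluorescence B-score within 3 of them, cut at about 5.3 in these data; same plate scores as AID 2156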;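 further: B-score of peak minus minimum over baseline fluorescence ratio after K+ and Tl+ stimulus; positive B-score means potentiation of KCNQ2 with more thallium influx and brighter signal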
KCNQ2 block conf: confirmation of rat KCNQ2 potassium channel inhibitors | shares compounds with KCNQ2 block | KCNQ2-expressing cells, thallium flux, inhibition; stronger effect = lower value | activity change, negative = inhibition, % at 10 µM | hit rate 57% among 1,000;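 further: 0% = vehicle wells and values are ratio percent relative to vehicle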
KCNQ1 spec: human KCNQ1 activity in KCNQ2 inhibitor specificity screen; AID 493026; hit rate 15% among 1,000; activity change, negative = inhibition, % at 10 µM; shares compounds with KCNQ2 block; KCNQ1-expressing cells, FluxOR thallium flux fluorescence; stronger effect = lower value;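 active means activity change at least 3 SD of negative controls below their mean in both duplicate wells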;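 further: CHO cells stably transfected with KCNQ1 and depolarized by potassium stimulus; peak minus minimum fluorescence over baseline after thallium addition; 0% = vehicle negative control and -100% = blank without thallium stimulus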
CHO Tl ctr: KCNQ2 inhibitor counter-screen hit in parental CHO cells | hit rate 14% among 1,000 | AID 493029 | thallium flux counter-screen; stronger effect = lower value | activity change, % at 10 µM | shares compounds with KCNQ2 block;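 further: 0% = vehicle negative controls with stimulus buffer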
KCNQ2 inh confirm: confirmation of rat KCNQ2 potassium channel inhibitors | calls only at 10 µM | hit rate 49% among 550 | AID 588531 | shares compounds with KCNQ2 block | KCNQ2-expressing cells, automated patch clamp current
* = called active by the depositor; i = inactive; / = no result given; + = active, no number. Unless noted, how the calls were made is not given here.

SMILES	KCNQ2 block	KCNQ2 enhance	KCNQ2 block conf	KCNQ1 spec	CHO Tl ctr	others
C=CCn1c(NCc2ccc(OC)cc2)nc2ccccc21	i	/	/	/	/
CC(=O)NCCC(=O)Nc1cc(S(=O)(=O)N2CCOCC2)ccc1Oc1ccccc1	i	0.64	/	/	/
Cc1cc(NC(=O)Cc2cc(F)cc(F)c2)no1	i	0.18	/	/	/
Cc1ccc(S(=O)(=O)n2nc(-c3ccc(Cl)cc3)nc2NCc2ccco2)cc1	-9.3*	-9.3	i	i	i
CCOC(=O)c1c(NC(=O)CCc2ccc(CC)o2)sc(C)c1C	-8.2*	-8.2	i	i	i
O=C(Nc1nnc(-c2ccc3c(c2)CCCC3)o1)c1c(F)cccc1F	i	/	/	/	/
COCc1cc(=O)[nH]c(SCCS(=O)(=O)c2ccc(Cl)cc2Cl)n1	i	/	/	/	/
CCC(NC(=O)COc1cc2c(c3oc(=O)c(C)c(C)c13)CCC(C)(C)O2)C(=O)O (stereo not given)	i	/	/	/	/
Cc1ccccc1NC(=O)c1ccc(C)c(S(=O)(=O)Nc2cccnc2)c1	i	/	/	/	/
CS(=O)(=O)N1CCC(Oc2ccccc2C(=O)NCCCc2cccnc2)CC1	i	/	/	/	/
O=C(Cc1ccc(NC2=NC3CS(=O)(=O)CC3S2)cc1)NCc1ccc(Cl)cc1 (stereo not given)	i	/	/	/	/
CC(C)(C)NC(=O)C(=O)NN=C1CCCCCCCCCCC1	i	1	/	/	/
Cc1cc(C)n(-c2nc3ccccc3c(=O)n2OCc2ccc(Cl)cc2)n1	-7.6*	-7.6	i	i	i
Cc1cccc2c1Sc1ccc(Cl)cc1CC2N1CCNCC1 (stereo not given)	-8.4*	-8.4	-42%*	-34%*	-28%*	KCNQ2 inh confirm=+
O=C(C1=C[C@H](c2ccc(C(F)(F)F)cc2)C[C@H](OCCCCO)O1)N1CCN(Cc2ccc3c(c2)OCO3)CC1	i	/	/	/	/
COC(=O)c1cn(NC(=O)C2CCC(C)CC2)c(=O)c2ccccc12 (stereo not given)	i	/	/	/	/
CCN(CC)S(=O)(=O)c1ccc2[nH]c(=O)cc(C(=O)Nc3ccc(C)c(S(=O)(=O)N(CC)CC)c3)c2c1	i	/	/	/	/
CCOC(=O)c1cnc(-n2nc(C)cc2C)nc1NC	i	0.03	/	/	/
O=C(NC(NCC1CCCO1)C(Cl)(Cl)Cl)c1cccc2ccccc12 (stereo not given)	-8.6*	-8.6	i	i	i
Cc1ccc(NC(=O)[C@H](C)NC(=O)C2CCN(C(=O)[C@@H](N)C(C)C)CC2)cc1	i	0.23	/	/	/
Cc1ccc(OCc2nc(C#N)c(N3CCN(Cc4ccccc4)CC3)o2)cc1	-7.8*	-7.8	i	i	i
COC(=O)CCSCC(=O)N1N=C(c2ccc(OC)cc2)CC1c1cccc(OC)c1OC (stereo not given)	i	0.2	/	/	/
Cc1ccc(CSCC(=O)N(C)CC(=O)Nc2ccc(Cl)c(Cl)c2)cc1	i	3.9	/	/	/
Cc1ccc2c(C)c(C(=O)N(C)Cc3nccn3C)oc2c1C	-7.6*	-7.6	i	i	i
O=c1[nH]ncc(NCc2ccc(Cl)cc2)c1Cl	i	1.2	/	/	/
SMILES	KCNQ2 block	KCNQ2 enhance	KCNQ2 block conf	KCNQ1 spec	CHO Tl ctr	others
CCOC(=O)CCSc1nc(C(C)(C)C)cc(C(F)(F)F)c1C#N	i	/	/	/	/
CCNc1oc(-c2cccc3ccccc23)nc1C#N	i	/	/	/	/
O=C(N/N=C/c1sc(N2CCOCC2)nc1-c1ccccc1)c1ccccc1F	i	/	/	/	/
O=C(CCc1ccccc1)N1CCCC(Nc2ccc(F)cc2)C1 (stereo not given)	i	/	/	/	/
CCOC(=O)c1cnc2c(F)ccc(F)c2c1Sc1ccccc1	-7.6*	-7.6	i	i	i
COc1ccc(Cl)cc1C(=O)NCCN(C)C	i	0.4	/	/	/
O=C(CN1CCN(S(=O)(=O)c2ccc(F)cc2)CC1)NC1CCCC1	i	2	/	/	/
CC(C)=CC(=O)OCC(=O)NC1CCCc2ccccc21 (stereo not given)	-6.7*	-6.7	i	i	i
Cc1ccccc1OCC(=O)Nc1ccc2[nH]ncc2c1	i	1.7	/	/	/
CCN(CC)c1nc(-c2ccc(C(=O)NN)cc2)nc(-c2ccc(C(=O)NN)cc2)n1	i	1.1	/	/	/
Cc1nnc(SCC(=O)NC2CCCC2)n1C(C)C	i	/	/	/	/
Cc1cc(Cl)ccc1OC(C)C(=O)NCCCCc1ccccc1 (stereo not given)	-7.3*	-7.3	-32%*	i	i	KCNQ2 inh confirm=+
CCCn1c(=O)c(C(=O)NCc2ccccc2OC)c(O)c2ccccc21	-7.6*	-7.6	i	i	i
COc1cccc(N/C(C)=C/C(=O)c2ccc(Br)cc2)c1	-7.6*	-7.6	-41%*	-47%*	-33%*	KCNQ2 inh confirm=i
Cc1c(C(=O)Oc2cccc3ccccc23)cnn1-c1ccccc1	-9.3*	-9.3	i	i	i
CC(c1ccccc1C(O)c1ccccc1)N(C)C (stereo not given)	i	0.59	/	/	/
COc1ccc(C(=O)NNC(=O)CSc2nnc(C)n2C)cc1	i	/	/	/	/
COc1ccc(-n2c(=O)c3c4c(sc3n(CC(=O)Nc3cc(C)[nH]n3)c2=O)CCCC4)c(OC)c1	-6.7*	-6.7	i	i	i
O=C(NCCC(=O)N(CCc1ccccc1)Cc1ccccc1)c1ccccc1Cl	-6.7*	-6.7	-32%*	i	i	KCNQ2 inh confirm=+
Cc1csc2nc(CNC(=O)C3CCCCC3)cn12	-8.8*	-8.8	i	i	i
O=C(COc1cccc(C(F)(F)F)c1)NCC(c1ccco1)N1CCCCC1 (stereo not given)	-5.6*	-5.6	/	/	/
Cc1cccc(NC(=O)CSc2nc(=O)n(CCCN3CCOCC3)c3c2CCCC3)c1	i	0.78	/	/	/
OCCN1CCN(C2Cc3cc(Cl)ccc3Sc3ccc(Cl)cc32)CC1 (stereo not drawn) (tested in a mixture with another compound)	i	/	/	/	/
COc1ccc(-c2cc(C(=O)N(C)Cc3ccccc3F)c3ccccc3n2)cc1OC	i	/	/	/	/
COc1ccc(CCCC(=O)Nc2ccc(F)cc2)cc1	i	/	/	/	/
SMILES	KCNQ2 block	KCNQ2 enhance	KCNQ2 block conf	KCNQ1 spec	CHO Tl ctr	others
CC(C)(C)n1nnnc1C(c1cccs1)N(Cc1ccc(Cl)cc1)CC1CCCO1 (stereo not given)	-9.9*	-9.9	i	i	i
Cc1ccc(NC(=O)C(NC2CCCC2)c2ccccc2)cc1Cl (stereo not given)	-6.8*	-6.8	-36%*	-39%*	-36%*	KCNQ2 inh confirm=i
Cc1ccc(C(=O)/C=C/C(=O)c2ccc(C)cc2)cc1	-7.5*	-7.5	i	i	i
Cc1ccc2nc(-c3ccccc3)cc(C(=O)N3CCc4ccccc4C3)c2c1	-8.3*	-8.3	i	i	i
CCCCn1c(-c2cccs2)nc2oc3ccccc3c(=O)c2c1=O	i	0.86	/	/	/
CCCCNC(=O)Cn1c2c(c(-c3ccccc3Cl)cc1=O)CCC2	i	0.07	/	/	/
COC(=O)c1cccc(Nc2c3c(nc4ccccc24)CCC3)c1	-6.6*	-6.6	-26%*	i	i	KCNQ2 inh confirm=+

Screening results deposited in PubChem by Johns Hopkins Ion Channel Center.
